Results: the supplement of paper PMC10105736
Values without a mark were called inactive.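 The calls were made as follows: active = MAPPIT score above the 99th percentile of random reference set scores in the same batch; inactive = at or below it.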

Experiments:
Experiment in all cases: MAPPIT interaction score (arbitrary units); higher = stronger binary interaction signal, active = hit call of the paper
Psi = details: MAPPIT configuration: N-N; pair source set: Lit-BM-16
Pten = details: MAPPIT configuration: N-N; pair source set: DPIM
Prosbeta3 = details: MAPPIT configuration: N-C; pair source set: Lit-BM-16
Rab26 = details: MAPPIT configuration: N-N; pair source set: Lit-BS-16
RPA2 = details: MAPPIT configuration: N-N; pair source set: Finley_Y2H
ScsbetaG = details: MAPPIT configuration: N-N; pair source set: Finley_Y2H
Rbp1 = details: MAPPIT configuration: N-N; pair source set: Finley_Y2H
ReepB = details: MAPPIT configuration: N-N; pair source set: Lit-BS-16
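Also: HEK293T cells with Epo stimulation, STAT-responsive firefly luciferase reporter, fold induction versus unstimulated cells divided by the larger fold induction of two negative controls lacking either bait or prey.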

B1: snRNP-U1-70K (protein)
chain: MTQYLPPNLLALFAAREPIPFMPPVDKLPHEKKSRGYLGVAKFMADFEDPKDTPLPKTVETRQERLERRRREKAEQVAYKLEREIALWDPTEIKNATEDPFRTLFIARINYDTSESKLRREFEFYGPIKKIVLIHDQESGKPKGYAFIEYEHERDMHAAYKHADGKKIDSKRVLVDVERARTVKGWLPRRLGGGLGGTRRGGNDVNIKHSGREDNERERERYRLEREREDREGPGRGGGSNGLDARPGRGFGAERRRSRSRERRDRERDRGRGAVASNGRSRSRSRERRKRRAGSRERYDEFDRRDRRDRERERDRDREREKKKKRSKSRERESSRERRERKRERRDRERGTGSGGDVKERKPDFRDMDVIKIKEEPVDDGYPTFDYQNATIKREIDDEDEEKYRPPPAHHNMFSVPPPPILGRGNASTNPNPDNGQQSSGDPSWWRQ
- MAPPIT interaction score (Psi): 0.25

B2: mTerf3 (protein)
chain: MFCSALRNILRNSQNAAKNATITSQIRNLRGQQSVHHEVEVLTSPGITTKQNDKKTEPAECEGSKEVALDFRNREAHVPSFNLAAYVNNSSTLQQFLSLGVDLHSIERRKGLGDFVLKLDFEKNVKPYITFLVDQGVSPDDFGRMFTKNPLLFKEDLDDLQTRVNYLKSKRFSDEARQRILTQNPYWLMFSTRRVDRRLGYFQKEFKLSGHDLRLLATREPNAITYNMEHLRKSVFTLKEEMGFNAKELSDLVVRKPRLLMIPPDDLVERFSYIHQDMGLPHAQIVQCPELLASREFRLRERHEFLKLLGRAQYDPQKDLYISPKTIVEGNNFYFVRNVAKSDLETFDLFLKTR
- MAPPIT interaction score (Pten): -0.325

B3: Prosalpha4 (protein)
chain: MSSRYDRAVTIFSPDGHLLQVEYAQEAVRKGSTAVGVRGANCVVLGVEKKSVAQLQEDRKVRKICMLDNHVVMAFAGLTADARIMINRAQVECQSHRLNVEDPVTLEYITRFIAQLKQKYTQSNGRRPFGISCLIGGFDADGSAHLFQTEPSGIFYEYKANATGRSAKVVREFFEKSYREEEVANEHGAVKLAIRALLEVAQSGQNNLEVAIMENGKPLKMLDTDVITDYVKIIEKEKEEELEKKKQKK
- MAPPIT interaction score (Prosbeta3): 1.51

B4: Phb1 (protein)
chain: MAAQFFNRIGQMGLGVAVLGGVVNSALYNVEGGHRAVIFDRFTGIKENVVGEGTHFFIPWVQRPIIFDIRSQPRNVPVITGSKDLQNVNITLRILYRPIPDQLPKIYTILGQDYDERVLPSIAPEVLKAVVAQFDAGELITQREMVSQRVSQELTVRAKQFGFILDDISLTHLTFGREFTLAVEMKQVAQQEAEKARFVVEKAEQQKLASIISAEGDAEAAGLLAKSFGEAGDGLVELRRIEAAEDIAYQLSRSRGVAYLPSGQSTLLNLPSTIAQ
- MAPPIT interaction score (Rab26): 0.345

B5: Lip3 (protein)
chain: MTRGALKVTILLVGLGLVLAGSRPISDCGERIEDDGYPMERHEVVTSDNYILTMHRIPYSPKTGESSNRPVAFLMHGMLSSSSDWVLMGPERSLAYMLADAGYDVWMGNARGNTYSKAHKYWPTYWQIFWNFSWNEIGMYDVPAMIDYVLAKTGQQQVQYVGHSQGTTVYLVMVSERPEYNDKIKSAHLLGPAAYMGNMKSPLTRAFAPILGQPNAIVEVCGSMEFMPSNKFKQDLGIEMCQATSPYADMCANEIFLIGGYDTEQLDYELLEHIKATSPAGASVNQNLHFCQEYNSGKFRKFDYTALRNPYEYGSYFPPDYKLKNAKAPVLLYYGANDWMCDVSDVRKLRDELPNMALDYLVPFEKWAHLDFIWGTEARKYVYDEVLKQMQSYE
- MAPPIT interaction score (RPA2): 0.346
- MAPPIT interaction score (ScsbetaG): 1.35

B6: Rsf1 (protein)
chain: MGDQRGTRVYVGNLTDKVKKDDLEGEFTKYGKLNSVWIAFNPPGFAFVEFEHRDDAEKACDILNGSELLGSQLRVEISKGRPRQGRRGGPMDRGGRRGDFGRHSITSGGSGGGGFRQRGSSGSSSRHTERGYSSGRSGASSYNGREGGGSGFNRREVYGGGRDSSRYSSGSSASYGRTGGQSAGRFRSRSPVGNHRF
- MAPPIT interaction score (Rbp1): 0.372

B7: wol (protein)
chain: MWTCLCQLCFYLLSTLAVAALSIAALVLYKTKPYPNIKRHKDEETFLDPHTIKTVTFPSLEDSPSLELSVIVPAYNEEQRLPSMLDECLAFLEQKSAGTPNFTYEVIVVSDGSQDATVSVALGYSKKHGAEKVRVLELIENRGKGGAVRMGMLSARGRNLLFADADGATKFPDYDKLEVALKQLAPEWRDDGIAIGSRAHLENDAIATRSFFRTILMHGFHFLVWLFAVRSIRDTQCGFKLFTRTTARKLFTSLHVERWAFDVELLYLAENLKLPMSEVAVRWTEIDGSKLTPFWSWLQMGRDLFMIWVRYLVGAWRIASIQKKEK
- MAPPIT interaction score (ReepB): 0.541
